Values joined by “and” are separate entries in the source; they are usually repeats but may differ in a detail not shown here. Equal values may be shown once. Results filed as inconclusive are left out. Entries that show only a call come without a potency. The source holds several records for some structures; these can differ, active in one and inactive in another. Active and inactive are the calls of the source. Unless noted, calls follow the shape of the dose curve; as a rule, active = well fitted curve in the direction sought with a large enough effect in the repeat runs; inconclusive = weak or mixed curves; inactive = no such curve, though single readings can be large; an effect the other way counts as inactive or inconclusive.
Experiments:
[1] = qHTS assay to identify small molecule antagonists of the sonic hedgehog signaling (Shh) pathway (AID 1259369; calls by dose curve; also: nearly all actives have a fitted effect of over 45% in size; also: potency is read from the fitted curve at half-maximal effect)
How it was run: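 Stable Gli1-Luc reporter NIH/3T3 clone; quantitative HTS in stimulated mode with conditioned medium. Luminescence measured after 24hr compound treatment at 37 C.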

[2] = molecular target: Estrogen receptor beta (Homo sapiens) (UniProt Q92731); test: qHTS assay to identify small molecule agonists of the estrogen receptor beta (ER-beta) signaling pathway (AID 1259377; active = well fitted activation curve with a large enough effect in the signal ratio in the repeat runs, not every such curve was filed as active; the % refers to the signal ratio)
Sequence of Estrogen receptor beta (Homo sapiens) (Q92731 whole entry, looked up): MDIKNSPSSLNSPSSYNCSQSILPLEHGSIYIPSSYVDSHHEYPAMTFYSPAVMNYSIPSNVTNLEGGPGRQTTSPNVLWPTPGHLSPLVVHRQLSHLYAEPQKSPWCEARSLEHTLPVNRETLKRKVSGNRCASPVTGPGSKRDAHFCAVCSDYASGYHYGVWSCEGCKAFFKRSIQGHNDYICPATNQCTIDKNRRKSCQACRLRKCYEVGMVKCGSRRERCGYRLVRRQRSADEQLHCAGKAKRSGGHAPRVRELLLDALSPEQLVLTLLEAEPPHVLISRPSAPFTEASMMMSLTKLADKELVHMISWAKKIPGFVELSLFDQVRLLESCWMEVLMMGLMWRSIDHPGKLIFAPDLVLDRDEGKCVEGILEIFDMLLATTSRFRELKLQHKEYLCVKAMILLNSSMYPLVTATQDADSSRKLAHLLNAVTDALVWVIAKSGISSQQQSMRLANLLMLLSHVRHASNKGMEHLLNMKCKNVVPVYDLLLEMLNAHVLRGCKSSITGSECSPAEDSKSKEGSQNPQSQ
How it was run: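 HEK293T ER-beta-UAS-bla; 2% charcoal-stripped FBS; cells pre-incubated 6 hr, compound 16 hr, 37C/5% CO2; LiveBLAzer B/G FRET substrate 2 h RT; fluorescence intensity read.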

[3] = molecular target: Estrogen receptor beta (Homo sapiens) (UniProt Q92731); test: qHTS assay to identify small molecule antagonists of the estrogen receptor beta (ER-beta) signaling pathway (AID 1259378; active = well fitted inhibition curve with a large enough effect in the signal ratio in the repeat runs, not every such curve was filed as active; the % refers to the signal ratio)
How it was run: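 Antagonist mode: compounds added to beta-lactamase reporter HEK293T ER-beta-UAS cells stimulated with E2 (1nM final), 16 hr at 37C. LiveBLAzer B/G FRET substrate, 2 hours room temperature, fluorescence read-out.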

[4] = qHTS assay to identify small molecule agonists of the androgen receptor (AR) signaling pathway in the presence of an antagonist - cell viability counter screen (AID 1259379);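 also: MDA-kb2 human breast cancer cells carrying an MMTV luciferase reporter; series mostly up to about 92 µM; nearly all actives have a fitted effect of over 25% in size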
How it was run: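 Nilutamide-containing (3.0uM final) MDA-kb2 cultures, 3,000 cells/well, were treated with compounds across 15 concentrations. After 16 hr at 37C with no CO2, cell viability was determined by CellTiter-Fluor fluorescence in the luciferase assay wells.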

[5] = qHTS assay to identify small molecule antagonists of the estrogen receptor beta (ER-beta) signaling pathway - cell viability counter screen (AID 1259382);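 also: HEK293T cells carrying ER-beta-UAS-bla reporter stimulated with estradiol; series mostly up to about 92 µM; nearly all actives have a fitted effect of over 55% in size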
How it was run: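 Viability is scored by CellTiter-Glo luminescence (30 min, room temperature) in ER-beta-UAS-bla HEK293T wells already read for reporter fluorescence. Compound exposure lasts 16 hr at 37C alongside 1nM 17-beta-estradiol in charcoal-stripped serum medium.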

[6] = molecular target: Estrogen receptor (Homo sapiens) (UniProt P03372); test: qHTS assay to identify small molecule agonists of the estrogen receptor alpha (ER-alpha) signaling pathway in the presence of an antagonist (AID 1259383; calls by dose curve; also: top concentration of the series differs between compounds; nearly all actives have a fitted effect of over 15% in size)
Sequence of Estrogen receptor (Homo sapiens) (P03372 whole entry, looked up): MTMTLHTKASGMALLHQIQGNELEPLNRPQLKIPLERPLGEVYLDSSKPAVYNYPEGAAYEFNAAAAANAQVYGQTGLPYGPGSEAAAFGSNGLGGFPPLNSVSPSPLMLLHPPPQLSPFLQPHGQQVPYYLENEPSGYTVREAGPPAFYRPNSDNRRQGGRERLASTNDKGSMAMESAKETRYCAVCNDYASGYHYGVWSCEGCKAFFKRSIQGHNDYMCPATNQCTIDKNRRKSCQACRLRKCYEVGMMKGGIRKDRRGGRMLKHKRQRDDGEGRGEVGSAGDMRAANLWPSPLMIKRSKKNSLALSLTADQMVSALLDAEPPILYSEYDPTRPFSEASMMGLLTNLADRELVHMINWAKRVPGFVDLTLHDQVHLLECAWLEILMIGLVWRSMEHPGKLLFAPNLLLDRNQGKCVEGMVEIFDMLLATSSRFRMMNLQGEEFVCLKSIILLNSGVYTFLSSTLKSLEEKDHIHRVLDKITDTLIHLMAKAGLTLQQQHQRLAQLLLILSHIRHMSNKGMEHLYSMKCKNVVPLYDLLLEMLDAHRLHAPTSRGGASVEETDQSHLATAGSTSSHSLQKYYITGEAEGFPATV
How it was run: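 Readout was ERE-driven luciferase luminescence in VM7Luc4E2 cells, which express full-length ER-alpha endogenously. Compounds were tested at 15 concentrations for 22hr alongside 10.0nM ICI-182,780 (final concentration).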

[7] = qHTS assay to identify small molecule agonists or antagonists of the thyroid stimulating hormone receptor (TSHR) signaling pathway - wild type cell line counter screen (AID 1259384; calls by dose curve)
How it was run: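 Counter screen in untransfected Hek293: compounds (15-point titration, triplicate) plus phosphodiesterase inhibitor Ro20-1724 added after 18 h plating; 30 min RT. Intracellular cAMP via competitive d2/cryptate immunoassay, 1 h incubation.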

[8] = molecular target: Thyrotropin receptor (Homo sapiens) (UniProt P16473); test: qHTS assay to identify small molecule antagonists of the thyroid stimulating hormone receptor (TSHR) signaling pathway (AID 1259385; calls by dose curve; also: nearly all actives have a fitted effect of over 20% in size)
Sequence of Thyrotropin receptor (Homo sapiens) (P16473 whole entry, looked up): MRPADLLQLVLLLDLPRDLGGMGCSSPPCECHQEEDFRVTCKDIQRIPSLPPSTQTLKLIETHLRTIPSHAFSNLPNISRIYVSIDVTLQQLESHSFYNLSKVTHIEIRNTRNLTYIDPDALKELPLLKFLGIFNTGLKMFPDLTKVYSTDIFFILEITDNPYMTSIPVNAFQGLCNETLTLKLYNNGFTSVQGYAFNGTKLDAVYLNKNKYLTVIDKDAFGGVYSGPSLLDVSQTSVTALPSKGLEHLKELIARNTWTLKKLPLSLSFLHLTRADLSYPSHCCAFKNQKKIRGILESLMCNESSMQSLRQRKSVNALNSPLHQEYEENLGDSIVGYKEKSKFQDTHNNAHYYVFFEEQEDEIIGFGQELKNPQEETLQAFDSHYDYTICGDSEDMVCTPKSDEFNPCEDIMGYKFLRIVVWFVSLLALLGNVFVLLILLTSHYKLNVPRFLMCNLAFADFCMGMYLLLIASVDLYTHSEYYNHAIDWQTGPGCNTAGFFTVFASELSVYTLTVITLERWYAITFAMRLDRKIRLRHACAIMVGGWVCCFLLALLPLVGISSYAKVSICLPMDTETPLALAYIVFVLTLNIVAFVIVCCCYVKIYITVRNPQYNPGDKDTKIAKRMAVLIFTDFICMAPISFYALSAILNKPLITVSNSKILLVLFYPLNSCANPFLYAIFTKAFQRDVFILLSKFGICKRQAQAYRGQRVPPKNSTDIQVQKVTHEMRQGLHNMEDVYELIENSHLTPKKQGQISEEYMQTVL
How it was run: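 Antagonist mode: compound-treated TSHR-expressing HEK293 cells were stimulated with 1.5 ng/mL TSH (final) in presence of Ro20-1724 for 30 min at RT. HTRF cAMP detection after 1 h; each compound tested at 15 concentrations, triplicate.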

[9] = qHTS assay to identify small molecule agonists of the estrogen receptor alpha (ER-alpha) signaling pathway in the presence of an antagonist - cell viability counter screen (AID 1259386);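 also: cells exposed to compounds for 22 h at 37 °C before the viability read; nearly all actives have a fitted effect of over 30% in size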; also: potency is read from the fitted curve at half-maximal effect
How it was run: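 In this counter screen, compound effects on VM7Luc4E2 viability were tested in the presence of the antagonist ICI-182,780 at 10.0nM final. Compounds were dosed at 15 concentrations, exposure lasted 22hr, and the CellTiter-Fluor signal was read.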

[10] = molecular target: Progesterone receptor (Homo sapiens) (UniProt P06401); test: qHTS assay to identify small molecule agonists of the progesterone receptor (PR) signaling pathway (AID 1346784; calls by dose curve; also: nearly all actives have a fitted effect of over 30% in size)
Sequence of Progesterone receptor (Homo sapiens) (P06401 whole entry, looked up): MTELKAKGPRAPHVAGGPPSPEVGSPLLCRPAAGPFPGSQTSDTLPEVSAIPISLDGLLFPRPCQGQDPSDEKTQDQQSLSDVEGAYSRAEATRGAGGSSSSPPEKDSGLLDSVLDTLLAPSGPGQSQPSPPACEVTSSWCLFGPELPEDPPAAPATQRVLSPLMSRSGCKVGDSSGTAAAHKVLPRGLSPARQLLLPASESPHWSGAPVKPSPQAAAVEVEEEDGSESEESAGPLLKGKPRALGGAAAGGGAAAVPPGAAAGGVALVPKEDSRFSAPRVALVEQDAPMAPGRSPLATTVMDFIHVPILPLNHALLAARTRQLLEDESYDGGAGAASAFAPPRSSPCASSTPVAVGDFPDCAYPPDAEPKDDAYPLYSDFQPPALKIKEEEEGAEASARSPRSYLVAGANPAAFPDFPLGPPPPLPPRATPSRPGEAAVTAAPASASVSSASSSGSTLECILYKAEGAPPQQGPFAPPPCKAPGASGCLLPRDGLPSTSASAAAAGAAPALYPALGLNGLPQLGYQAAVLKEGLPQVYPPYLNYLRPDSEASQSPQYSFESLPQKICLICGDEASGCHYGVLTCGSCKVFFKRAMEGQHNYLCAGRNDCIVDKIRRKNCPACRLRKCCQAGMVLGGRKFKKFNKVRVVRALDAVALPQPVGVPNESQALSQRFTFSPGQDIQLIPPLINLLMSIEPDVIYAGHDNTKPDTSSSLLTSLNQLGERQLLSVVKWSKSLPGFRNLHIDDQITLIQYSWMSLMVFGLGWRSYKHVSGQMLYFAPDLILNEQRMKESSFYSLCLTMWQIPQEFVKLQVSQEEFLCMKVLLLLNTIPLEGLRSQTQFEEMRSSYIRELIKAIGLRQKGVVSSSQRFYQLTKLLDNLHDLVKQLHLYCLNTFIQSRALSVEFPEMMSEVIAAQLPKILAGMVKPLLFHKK
How it was run: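 Beta-lactamase reporter read-out: after 16 hr compound treatment at 37C and a further 2 hr at room temperature with LiveBLAzer B/G FRET substrate, fluorescence was measured in PR-UAS-bla HEK 293T cells grown in 2% charcoal-stripped serum.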

[11] = molecular target: Progesterone receptor (Homo sapiens) (UniProt P06401); test: qHTS assay to identify small molecule antagonists of the progesterone receptor (PR) signaling pathway (AID 1346795; active = well fitted inhibition curve with a large enough effect in the signal ratio in the repeat runs, not every such curve was filed as active; the % refers to the signal ratio)
How it was run: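 Read-out is fluorescence from the LiveBLAzer B/G FRET substrate, cleaved by a UAS-controlled beta-lactamase in PR-UAS-bla HEK293T cells after 16 hr exposure to compound plus 1 nM promegestone (final), followed by 2 hr at room temperature.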

[12] = qHTS assay to identify small molecule antagonists of the progesterone receptor (PR) signaling pathway - cell viability counter screen (AID 1346798); also: nearly all actives have a fitted effect of over 50% in size; also: potency is read from the fitted curve at half-maximal effect
How it was run: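 HEK293T PR-UAS-bla, 2% charcoal-stripped FBS; 4 hr pre-plate; cpd + R5020, 16 h 37C; LiveBLAzer read first; then CellTiter-Glo 30 min RT, luminescence.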

[13] = qHTS assay to identify small molecule agonists of the progesterone receptor (PR) signaling pathway - cell viability counter screen (AID 1346799; calls by dose curve; also: nearly all actives have a fitted effect of over 45% in size)
How it was run: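 Luminescence from CellTiter-Glo, added after the beta-lactamase FRET read in the same wells, gave cytotoxicity in PR-UAS-bla HEK293T cells treated with compounds for 16 hr at 37C.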

[14] = qHTS assay to identify small molecule antagonists of the TGF-beta/Smad signaling pathway - cell viability counter screen (AID 1346824); also: nearly all actives have a fitted effect of over 50% in size
How it was run: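 Cytotoxicity counter-screen run in the same wells as the beta-lactamase Smad reporter read: CellTiter-Glo luminescence after 30 min at room temperature. HEK 293T SBE-bla cells had 5 hr compound exposure at 37 C with TGF-beta1 (0.25 ng/mL stock).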

[15] = qHTS assay to identify small molecule agonists of the TGF-beta/Smad signaling pathway - cell viability counter screen (AID 1346829); also: top concentration of the series differs between compounds; nearly all actives have a fitted effect of over 45% in size
How it was run: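 Compound-treated SBE-bla HEK 293T cells (5 hr, 37 C) were assessed for viability with CellTiter-Glo in parallel with the reporter read.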

[16] = qHTS assay to identify small molecule agonists of the TGF-beta/Smad signaling pathway (AID 1346859; active = well fitted activation curve with a large enough effect in the signal ratio in the repeat runs, not every such curve was filed as active; the % refers to the signal ratio; also: series mostly up to about 77 µM)
How it was run: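 SBE-bla HEK 293T, 4,000 cells/well, plated o/n; cpd in DMSO, 5 hr, 37 C/5% CO2; B/G FRET substrate 2 hr RT; ex 405, em 460/530 nm.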

[17] = molecular target: Thyrotropin-releasing hormone receptor (Homo sapiens) (UniProt P34981); test: qHTS assay to identify small molecule antagonists of the thyrotropin-releasing hormone receptor (TRHR) signaling pathway (AID 1346877; active = well fitted inhibition curve with a large enough effect in the repeat runs, not every such curve was filed as active; also: series mostly up to about 51 µM)
Sequence of Thyrotropin-releasing hormone receptor (Homo sapiens) (P34981 whole entry, looked up): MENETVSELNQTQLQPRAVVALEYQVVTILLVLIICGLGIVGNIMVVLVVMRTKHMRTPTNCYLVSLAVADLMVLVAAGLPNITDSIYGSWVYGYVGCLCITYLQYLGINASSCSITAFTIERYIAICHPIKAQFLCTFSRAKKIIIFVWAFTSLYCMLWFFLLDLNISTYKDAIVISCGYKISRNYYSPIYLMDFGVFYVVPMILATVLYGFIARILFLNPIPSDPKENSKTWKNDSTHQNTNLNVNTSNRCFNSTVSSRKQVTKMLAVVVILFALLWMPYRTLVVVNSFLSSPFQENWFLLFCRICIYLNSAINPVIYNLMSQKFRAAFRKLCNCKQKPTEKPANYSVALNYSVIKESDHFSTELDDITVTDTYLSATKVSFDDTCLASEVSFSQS
How it was run: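 Kinetic fluorescence (3 min, 1 s resolution) following stimulation with TRH at 1 nM final; HEK293 cells bearing human TRHR; 5 min compound preincubation at RT; concentration-response over 15 points, triplicates.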

[18] = molecular target: Thyrotropin-releasing hormone receptor (Homo sapiens) (UniProt P34981); test: qHTS assay to identify small molecule agonists of the thyrotropin-releasing hormone receptor (TRHR) signaling pathway (AID 1346891; calls by dose curve; also: series mostly up to about 58 µM)
How it was run: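 Intracellular calcium rise, read as fluorescence every second for 3 min, served as the agonist signal in dye-loaded HEK293 cells expressing TRHR; each compound ran at 15 concentrations in triplicate.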

[19] = qHTS assay to identify small molecule agonists of the estrogen receptor beta (ER-beta) signaling pathway - cell viability counter screen (AID 1259380); also: nearly all actives have a fitted effect of over 30% in size
How it was run: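 Steps: plate ER-beta-UAS-bla HEK293T cells, rest 6 hr; add compounds in DMSO; incubate 16 hr at 37C, 5% CO2; add FRET substrate 2 hr; add CellTiter-Glo, wait 30 min at room temperature; read luminescence.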

[20] = molecular target: Androgen receptor (Homo sapiens) (UniProt P10275); test: qHTS assay to identify small molecule agonists of the androgen receptor (AR) signaling pathway in the presence of an antagonist (AID 1259381; calls by dose curve; also: nearly all actives have a fitted effect of over 15% in size)
Sequence of Androgen receptor (Homo sapiens) (P10275 whole entry, looked up): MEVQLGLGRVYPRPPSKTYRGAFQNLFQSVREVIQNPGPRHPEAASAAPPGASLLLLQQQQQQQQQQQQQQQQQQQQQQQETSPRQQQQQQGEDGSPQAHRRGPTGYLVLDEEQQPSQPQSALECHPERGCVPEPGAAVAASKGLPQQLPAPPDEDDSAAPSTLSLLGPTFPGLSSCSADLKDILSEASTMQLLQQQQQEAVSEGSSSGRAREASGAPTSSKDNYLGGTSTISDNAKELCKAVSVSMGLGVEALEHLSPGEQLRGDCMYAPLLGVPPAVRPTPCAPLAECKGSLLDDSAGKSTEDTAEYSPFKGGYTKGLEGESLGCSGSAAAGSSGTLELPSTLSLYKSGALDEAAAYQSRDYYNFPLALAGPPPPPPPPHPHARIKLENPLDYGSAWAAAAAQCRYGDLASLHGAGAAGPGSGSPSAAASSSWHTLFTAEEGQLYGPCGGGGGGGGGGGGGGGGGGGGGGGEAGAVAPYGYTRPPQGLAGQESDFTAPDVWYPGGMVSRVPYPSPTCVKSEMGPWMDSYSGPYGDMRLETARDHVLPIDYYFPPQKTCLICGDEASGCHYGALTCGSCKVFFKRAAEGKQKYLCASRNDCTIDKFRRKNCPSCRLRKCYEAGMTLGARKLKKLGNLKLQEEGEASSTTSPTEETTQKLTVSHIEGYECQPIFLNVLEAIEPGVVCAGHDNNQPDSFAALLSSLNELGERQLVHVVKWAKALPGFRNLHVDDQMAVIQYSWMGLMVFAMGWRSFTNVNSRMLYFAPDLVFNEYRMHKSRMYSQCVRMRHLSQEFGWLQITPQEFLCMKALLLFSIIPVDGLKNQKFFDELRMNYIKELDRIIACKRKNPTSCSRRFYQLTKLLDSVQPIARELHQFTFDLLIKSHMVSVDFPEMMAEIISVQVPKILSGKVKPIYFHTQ
How it was run: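 Reporter-gene luminescence from MDA-kb2 cells exposed 16hr at 37C (0% CO2) to 15-point compound titrations with 3.0uM final nilutamide as AR antagonist.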

| SMILES | Potency [1] | outcome [2] | Potency [3] | Potency [4] | Potency [5] | Potency [6] | Potency [7] | outcome [8] | Potency [9] | Potency [10] | Potency [11] | Potency [12] | Potency [13] | Potency [14] | Potency [15] | outcome [16] | outcome [17] | Potency [18] | Potency [19] | outcome [20] |
| --- | --- | --- | --- | --- | --- | --- | --- | --- | --- | --- | --- | --- | --- | --- | --- | --- | --- | --- | --- | --- |
| OCCCc1ccccc1 | inactive | inactive | inactive | inactive | inactive | inactive | inactive | inactive | inactive | inactive | inactive | inactive | inactive | inactive | inactive | inactive | inactive | inactive |  |  |
| CCCCNC(=O)NS(=O)(=O)c1ccc(N)cc1 | inactive | inactive | inactive | inactive | inactive |  | inactive | inactive | inactive | inactive | inactive | inactive | inactive | inactive | inactive | inactive | inactive | inactive |  |  |
| NC(=O)N/N=C/c1ccc([N+](=O)[O-])o1 | inactive and 10.9 µM (active) and 29.8 µM (active) | inactive | inactive | inactive | inactive | inactive | inactive | inactive | inactive and 61.1 µM (active) | inactive | inactive | inactive |  | inactive | inactive | inactive | inactive | inactive |  |  |
| CCCCOCCOCCSC#N | inactive | inactive | inactive | inactive | inactive |  | inactive | inactive | inactive |  |  | inactive |  | inactive | inactive | inactive | inactive | inactive |  |  |
| Nc1cccc(N)c1 | inactive | inactive | inactive | inactive | inactive |  |  |  | inactive |  |  | inactive | inactive | inactive | inactive | inactive | inactive |  |  |  |
| NC(=O)N1c2ccccc2C=Cc2ccccc21 | inactive | inactive | inactive | inactive | inactive | inactive |  |  | inactive | inactive | inactive | inactive | inactive | inactive |  | inactive | inactive |  |  |  |
| NC(=O)c1ccc([N+](=O)[O-])cc1Cl | inactive | inactive | inactive | inactive | inactive |  | inactive | inactive | inactive | inactive | inactive | inactive |  | inactive |  | inactive | inactive |  | inactive |  |
| COC(=O)c1ccc(O)cc1 | inactive | inactive | inactive | inactive | inactive | inactive | inactive | inactive | inactive | inactive | inactive | inactive | inactive | inactive | inactive | inactive | inactive | inactive |  |  |
| COCCOCCOC | inactive | inactive | inactive | inactive | inactive | inactive | inactive | inactive | inactive | inactive | inactive | inactive |  | inactive |  | inactive | inactive |  |  | inactive |
| O=c1cc[nH]c(=O)[nH]1 | inactive | inactive | inactive | inactive | inactive |  | inactive | inactive | inactive | inactive | inactive | inactive |  | inactive | inactive | inactive | inactive | inactive |  |  |
| CC(O)COc1ccccc1 (configuration not stated) | inactive | inactive | inactive | inactive | inactive |  | inactive | inactive | inactive | inactive | inactive | inactive | inactive | inactive |  | inactive |  |  |  | inactive |
| CC1(C)O[C@@H]2[C@@H](CO[C@@]3(COS(N)(=O)=O)OC(C)(C)O[C@@H]23)O1 | inactive | inactive | inactive | inactive | inactive | inactive | inactive | inactive | inactive | inactive | inactive | inactive |  | inactive | inactive | inactive | inactive |  |  |  |
| CC(C)(C)CC(C)(C)c1ccc(O)c(-n2nc3ccccc3n2)c1 | inactive | inactive | inactive | inactive | inactive | inactive | inactive | inactive | inactive | inactive | inactive | 49.2 µM (active) |  |  |  | inactive | inactive |  |  |  |
| CCCCC/C(C=O)=C\c1ccccc1 | inactive | inactive | inactive | inactive | inactive |  | inactive | inactive | inactive | inactive | inactive | inactive | inactive | inactive | inactive | inactive |  |  |  |  |
| NC(=O)NO | inactive | inactive | inactive | inactive | inactive |  | inactive | inactive | inactive | inactive | inactive | inactive | inactive | inactive |  | inactive | inactive |  |  |  |
| N[C@@H](Cc1c[nH]c2ccccc12)C(=O)O | inactive | inactive | inactive | inactive | inactive |  | inactive | inactive | inactive | inactive | inactive | inactive | inactive | inactive |  | inactive | inactive | inactive | inactive |  |
| COC(=O)C1CCC(C(=O)OC)CC1 (configuration not stated) | inactive | inactive | inactive | inactive | inactive | inactive | inactive | inactive | inactive | inactive | inactive | inactive | inactive | inactive | inactive | inactive | inactive | inactive |  |  |
